Experiment [1] in a line: NCI Yeast Anticancer Drug Screen. Data for the rad50 strain (AID 155).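 Note: 0% = growth of vehicle-only cultures of the same strain.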 The settings on record: S. cerevisiae rad50 strain growth inhibition; at 50.0 µM; hits give high values. In outline: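 Inhibition values express reduced yeast growth in compound-treated cultures relative to vehicle-treated controls.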
Experiment [2] is described as follows: NCI Yeast Anticancer Drug Screen. Data for the mec2-1 strain (AID 157). The conditions noted are these: S. cerevisiae mec2-1 strain, at 50.0 µM, hits give high values. In outline: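 Test agents were screened against the mec2-1 yeast strain, with defined DNA repair or cell cycle alteration. Growth was scored as inhibition against vehicle-only controls.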
Experiment [3] is described as follows: NCI Yeast Anticancer Drug Screen. Data for the sgs1 mgt1 strain (AID 161).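 Note: 0% = growth of cultures given vehicle only.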 The conditions noted are these: S. cerevisiae sgs1 mgt1 strain, at 50.0 µM, hits give high values. In outline:
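Inhibition of yeast growth, normalised to vehicle-treated controls, is reported for a strain bearing genetic alterations in DNA damage repair.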

A short description of experiment [4]: NCI Yeast Anticancer Drug Screen. Data for the cln2 rad14 strain (AID 165).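 Note: 0% = growth equal to vehicle treated cultures.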 The conditions noted are these: S. cerevisiae cln2 rad14 strain, at 50.0 µM, hits give high values. In outline:
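Growth of compound-exposed yeast (cln2 rad14 genotype) measured and expressed as inhibition relative to vehicle.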

Experiment [5] is described as follows: NCI Yeast Anticancer Drug Screen. Data for the bub3 strain (AID 167). The conditions noted are these: S. cerevisiae bub3 mutant strain, at 50.0 µM, hits give high values. In outline: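 Steps: expose the mutant yeast strain to compound; grow alongside vehicle-treated cultures; measure growth; express inhibition against the vehicle cultures.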
Experiment [6] can be described thus: NCI Yeast Anticancer Drug Screen. Data for the mlh1 rad18 strain (AID 175). The settings on record: S. cerevisiae mlh1 rad18 strain growth inhibition; at 50.0 µM; hits give high values. An outline of the steps:
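In this whole-cell yeast screen, a strain with altered DNA damage repair is challenged with compound, and its growth is measured against matched vehicle-treated controls.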

Compounds without any hit were thinned out: in the full panel of roughly 79,000, 15% have a hit. Unmarked numbers belong to inactive results. Calls of active or inactive are those of the source. Cut-off read from the data, not from the text of the source: active = growth inhibition above about 70%; inactive = the rest.

With `CCOC(=O)C(=Cn1ccc(=O)[nH]c1=S)C(=O)OCC`, the growth inhibition in experiment [1] was -4.6%; in experiment [2] it was -31.1%; in experiment [3], -23.9%; in experiment [4] it was 9.35%; in experiment [5], -11.6%; in experiment [6], -10.3%.
With `COc1ccc(C(=O)/C=C/c2cc(C(C)(C)C)c(O)c(C(C)(C)C)c2)cc1`, the growth inhibition in experiment [1] is 17.4%; in experiment [2] it was -1.2%; in experiment [3], 14.6%; in experiment [4], 25.4%; in experiment [5], 7.8%; in experiment [6], 18.2%.
With `CC(=O)O/N=C1\C=Cc2c(no[n+]2[O-])C1=O`, the growth inhibition in experiment [1] was -8.9%; in experiment [2] it was -20.3%; in experiment [3] it was -0.7%; in experiment [4], 12.1%; in experiment [5] it was -12.5%; in experiment [6], -5.35%.
For the molecule `CCOC(=O)C1Sc2ccccc2N=C1C` (stereo unspecified), the growth inhibition in experiment [1] was 0%; in experiment [2], -15.8%; in experiment [3] it was -2.45%; in experiment [4], -1.25%; in experiment [5] it was -10.6%; in experiment [6] it was 2.6%.
In the case of `COc1ccc(C2=C(c3ccccc3)C(=O)C(c3ccccc3)=C2c2ccccc2)cc1`, the growth inhibition in experiment [1] was -12.9%; in experiment [2] it was -12.9%; in experiment [3], -8.7%; in experiment [4], 13.2%; in experiment [5], -1.7%; in experiment [6], -6.05%.
Take `Cc1c(C)c(C)c(S(=O)(=O)NCCNS(=O)(=O)c2c(C)c(C)c(C)c(C)c2C)c(C)c1C`: the growth inhibition is 5.7% in experiment [1]; -16.4% in experiment [2]; -0.7% in experiment [3]; 15.3% in experiment [4]; -2.5% in experiment [5]; 1.7% in experiment [6].
Turning to `C=CCNC(=S)/N=C/C(C(=O)Nc1ccccc1OC)=C(\C)O`, the growth inhibition is -17.4% in experiment [1]; -19.2% in experiment [2]; -27.3% in experiment [3]; -9.85% in experiment [4]; -34.5% in experiment [5]; -16.3% in experiment [6].
Regarding `O=C(O)C1(C(=O)O)Cc2ccccc2C1`, the growth inhibition in experiment [1] is -15.6%; in experiment [2], -12.6%; in experiment [3], -9.15%; in experiment [4] it was -9.35%; in experiment [5], 9.85%; in experiment [6] it was 14.8%.
As to `O=C1C2=C(c3ccccc31)C(c1ccc(Cl)cc1)N1C(=O)CCSC1=N2` (stereo unspecified), the growth inhibition in experiment [1] is 24.7%; in experiment [2], 10.6%; in experiment [3], 1.9%; in experiment [4], 8.25%; in experiment [5], 27.1%; in experiment [6], 25.3%.
With `O=[N+]([O-])c1ccc(N=Cc2ccccc2O)cc1`, the growth inhibition in experiment [1] was -19.7%; in experiment [2] it was -8.05%; in experiment [3], -23.6%; in experiment [4], 4.3%; in experiment [5], 8.05%; in experiment [6], -6.9%.
In the case of `Nc1ccc2nnn(OC3CCCC3)c2c1`, the growth inhibition is 40.2% in experiment [1]; 13.9% in experiment [2]; 3.55% in experiment [3]; 9.4% in experiment [4]; -4.05% in experiment [5]; 0.4% in experiment [6].
Turning to `COC1CC(OC(=O)c2ccccc2)C(OC(=O)c2ccccc2)C(CBr)O1` (stereo unspecified), the growth inhibition is 85.3% (active) in experiment [1]; 90.2% (active) in experiment [2]; 88.6% (active) in experiment [3]; 91% (active) in experiment [4]; 80.1% (active) in experiment [5]; 89.1% (active) in experiment [6].
For `CC1CN=C(N(C(=O)Nc2ccc(Cl)c(Cl)c2)c2ccccc2)S1` (stereo unspecified), the growth inhibition is -47.3% in experiment [1]; 3.6% in experiment [2]; -5.7% in experiment [3]; 23.8% in experiment [4]; -2.55% in experiment [5]; -3.3% in experiment [6].
For the molecule `CC(C)OC(=O)C1CCC(=O)N1` (stereo unspecified), the growth inhibition in experiment [1] was 12.1%; in experiment [2], -6.25%; in experiment [3], -7.4%; in experiment [4], -84.1%; in experiment [5] it was 19%; in experiment [6] it was -20.4%.
Consider `Nc1ccc(C(C(=O)O)c2ccccc2)cc1Cl` (stereo unspecified), for which the growth inhibition in experiment [1] was 22.6%; in experiment [2] it was -9%; in experiment [3], 20.9%; in experiment [4] it was -1.55%; in experiment [5], 12.3%; in experiment [6] it was 5.65%.
Take `Cc1c(NC=O)c(=O)n(-c2ccccc2)n1C`: the growth inhibition was -10.8% in experiment [1]; -33% in experiment [2]; 32.9% in experiment [3]; 3.65% in experiment [4]; 14.4% in experiment [5]; 33.7% in experiment [6].
As to `CC(CCC(=O)O)(CCC(=O)O)C(=O)O`, the growth inhibition is 4.2% in experiment [1]; 3.85% in experiment [2]; -0.8% in experiment [3]; -15.6% in experiment [4]; 3.7% in experiment [5]; -1.9% in experiment [6].
As to `Cc1cnc2nc(C)c(C)nc2n1`, the growth inhibition in experiment [1] is 12.3%; in experiment [2], 1.55%; in experiment [3], 2.35%; in experiment [4] it was -0.95%; in experiment [5] it was -0.85%; in experiment [6], 4.95%.
Take `Cc1nnc2n1N=C(c1ccc(-c3ccc([N+](=O)[O-])cc3)o1)CS2`: the growth inhibition is 10.7% in experiment [1]; 3.1% in experiment [2]; -1.75% in experiment [3]; 12.1% in experiment [4]; -25.8% in experiment [5]; 10.8% in experiment [6].
On to `Cc1ccc(Cc2ccc(CCc3ccc(Cc4ccc(C)cc4)cc3)cc2)cc1`, for which the growth inhibition in experiment [1] is 10.2%; in experiment [2], 7.15%; in experiment [3], 18.6%; in experiment [4] it was 32.4%; in experiment [5], 12.2%; in experiment [6] it was 11.5%.
Regarding `C=C1C(=O)OC2/C=C(\C)C(O)C/C=C(/C)C(OC(=O)/C(C)=C\C)C(O)C12` (stereo unspecified), the growth inhibition in experiment [1] was 13.9%; in experiment [2] it was -17.8%; in experiment [3], 7.2%; in experiment [4] it was 5.6%; in experiment [5] it was -12.8%; in experiment [6], 11.8%.

(Values after PubChem BioAssay (NCI).)
